Sampled rows, rich in hits. Any-hit rate of the full collection: about 6%.
D1 antagonist – human D1 dopamine receptor antagonism; activity change, negative = inhibition, % at 10 µM; HEK293 TREx D1 cells, calcium flux, dopamine EC80; hits give low values; actives 3.2% (n = 360,000); P21728; AID 504652; in the data active = activity change below about -30%; note: % is set by controls: 0 for no effect and ±100 for the full control effect
Target sequence (P21728 whole entry, looked up): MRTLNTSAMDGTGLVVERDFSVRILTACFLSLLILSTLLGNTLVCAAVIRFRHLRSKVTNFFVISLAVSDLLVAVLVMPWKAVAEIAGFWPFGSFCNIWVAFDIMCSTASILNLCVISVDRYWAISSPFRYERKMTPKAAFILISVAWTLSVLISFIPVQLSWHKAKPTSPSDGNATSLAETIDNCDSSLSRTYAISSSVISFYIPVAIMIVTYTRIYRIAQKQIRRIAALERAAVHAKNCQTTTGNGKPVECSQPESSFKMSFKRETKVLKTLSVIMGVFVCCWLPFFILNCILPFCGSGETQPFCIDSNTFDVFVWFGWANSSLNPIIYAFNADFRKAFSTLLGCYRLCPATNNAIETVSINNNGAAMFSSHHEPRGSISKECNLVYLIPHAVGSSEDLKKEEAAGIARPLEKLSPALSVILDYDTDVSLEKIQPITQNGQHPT
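Kinetic fluorescence of a calcium dye serves as the read-out. D1-expressing Hek293 Trex cells, induced overnight at 30 C, are exposed to compound for 180 s before an EC80 dopamine addition, then read 180 s further.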
D1 ag – human D1 receptor agonism. actives 1% (n = 360,000). AID 504660. activation, % at 2 µM. HEK293 T-REx D1 cells, calcium flux, agonist mode; in the data active = activation above about 30%; note: 0% is about no effect
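Agonism was scored from calcium flux recorded over 180 s (1 read/s) after pintool compound addition, following a 10-cycle baseline. Cells were inducible force-coupled HEK293 TREx D1, plated overnight at 30 C and loaded with no-wash calcium dye.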
DRD3 antagonist – blocks the human D3 dopamine receptor; D3R cells, DiscoveRx beta-arrestin luminescence, antagonist mode; hits give low values; max response, negative = inhibition, %; actives 2.5% (n = 360,000); P35462; in the data active = max response below about -50%; inconclusive = no clear call, values can overlap the other calls; note: % is set by controls: 0 for no effect and ±100 for the full control effect
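Cells expressing the human receptor were seeded at 1500 cells/well, incubated overnight at 37 degrees C in 5% CO2, then exposed to library compounds with dopamine controls for 90 minutes at 37 degrees C before luminescent detection.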
D3 ag – D3 dopamine receptor (human) agonism; P35462; D3R DiscoveRx beta-arrestin cells, luminescence, 90 min; max activation, %; actives 0.58% (n = 410,000); in the data active = max activation above about 30%; note: 0% is about no effect
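Agonist mode: compounds and dopamine controls were applied to plated cells for 90 min at 37 degrees C after an overnight attachment at 1500 cells/well. Luminescent read-out followed 30 - 60 minutes at room temperature with DiscoveRx detection reagent.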
BCR signal inh – inhibitors of chronic active B-cell receptor signaling | ABC-DLBCL IkBa-CBG/CBR reporter, luminescence ratio, 4 h | Potency, µM (highest dose often 46.1 µM), inactives show at the highest dose activity change, negative = inhibition, actives largely listed as inhibitors | actives 0.05% (n = 340,000) | AID 493014; active = well fitted inhibition curve with a large enough effect in the signal ratio, with a control signal flat, not every such curve was filed as active; inconclusive = small, poorly fitted or top-dose-only effect, or effect the other way, or a change in a side signal; the % refers to the signal ratio;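 note: potency is the fitted concentration of half-maximal effect; plate controls were basal doxycycline-induced cells for no effect and cells given 10 µM MG132 for full effect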
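Compounds up to 46 uM were incubated four hours with TMD8 cells whose green CBG68 luciferase is fused to IkappaBalpha; red CBR luminescence normalised the signal, and concentration-effect curves were fitted to fusion, red and ratio data.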
D1 potentiator – human D1 dopamine receptor positive modulation; P21728; HEK293 TREx D1 cells, calcium flux, dopamine EC20 potentiation; potentiation, % at 10 µM; actives 0.036% (n = 360,000); AID 504651; in the data active = potentiation above about 30%; note: 0% is about no effect
* hit, by the source's call.

`Cc1ccc2[nH]c3c(N4CCc5ccccc5C4)ncnc3c2c1` gave D1 antagonist -60.6*, D1 ag 9.8, DRD3 antagonist 17.6, D3 ag 6.4, BCR signal inh inconclusive and D1 potentiator -11.2.
`Cc1cccc(/C=N/N(CCO)C2=NS(=O)(=O)c3ccccc32)c1` gave D1 antagonist -33.9*, D1 ag 2.3, DRD3 antagonist 21.2, D3 ag -7.7, BCR signal inh -27.1% and D1 potentiator -5.7.
`CCCCCCCCCCOC(=O)Cn1c(COc2cccc(C)c2)[n+](C)c2ccccc21` gave D1 antagonist -18.9, D1 ag 116.0*, DRD3 antagonist -9.4, D3 ag -7.2, BCR signal inh -15.8% and D1 potentiator 7.5.
For COc1ccccc1C(NC(=O)C1CCN(CCOc2ccc(Cl)cc2Cl)CC1)c1ccccn1 (stereo not given) the results were DRD3 antagonist inconclusive and D3 ag -12.9.
For CNS(=O)(=O)c1cn(CC(=O)Nc2cccc(C(F)(F)F)c2)cc1S(=O)(=O)NC the results were D1 antagonist -4.3, D1 ag 4.5, D3 ag -10.4 and D1 potentiator -2.2.
Screening O=C(O)c1cc(-n2c(/C=C\c3ccc(F)cc3)nc3ccccc3c2=O)ccc1Cl returned D1 antagonist -31.5*, D1 ag -3.0, D3 ag 5.1, BCR signal inh inconclusive and D1 potentiator 1.2.
O=C(COC(=O)CCc1nc2ccccc2s1)Nc1cccc(S(=O)(=O)N2CCOCC2)c1 was read as D1 antagonist -43.6*, D1 ag 4.2, DRD3 antagonist -12.4, D3 ag 2.5, BCR signal inh 3.4% and D1 potentiator -6.8.
Cc1cccc(NC(=S)NCC(c2ccccc2)N(C)C)c1 (stereo not given) was read as D1 antagonist 5.2, D1 ag 10.5, DRD3 antagonist inconclusive, D3 ag -18.7, BCR signal inh 4.3% and D1 potentiator -5.2.
For O=S(=O)(Nc1ccc(S(=O)(=O)N2CCOCC2)cc1)c1ccc(Br)cc1 the results were D1 antagonist -4.8, D1 ag 3.4, DRD3 antagonist -7.6, D3 ag 0.1 and BCR signal inh -4.7%.
For COc1ccc(OC)c(S(=O)(=O)NCc2cn3c(C)csc3n2)c1 the results were D1 antagonist -0.5, D1 ag 1.7, DRD3 antagonist 26.9, D3 ag -1.4, BCR signal inh 0.0% and D1 potentiator -2.0.
`CCc1ccc(S(=O)(=O)c2cn(C)c3cc(F)c(F)cc3c2=O)cc1` gave D1 antagonist -2.1, D1 ag 5.9, D3 ag -6.9 and D1 potentiator -1.6.
For COc1ccc(C(CNC(=O)c2cccc(S(=O)(=O)N3CCCC3)c2)N2CCCC2)cc1 (stereo not given) the results were D1 antagonist 4.1, D1 ag 0.4, DRD3 antagonist inconclusive, D3 ag -7.2, BCR signal inh -1.2% and D1 potentiator 7.0.
For COc1cc(N=Nc2ccccc2C(=O)O)ccc1O the results were D1 antagonist 19.3, D1 ag 1.8, DRD3 antagonist -57.9*, D3 ag -5.0, BCR signal inh inconclusive and D1 potentiator -2.4.
`CCc1c(C)c2ccc(O)c(CN3CCN(c4ccc(OC)cc4)CC3)c2oc1=O` gave D1 antagonist 12.0, D1 ag -1.5, D3 ag -23.7 and D1 potentiator -0.4.
COCCOC(=O)c1c(C)oc2ccc(OCC=C(C)C)cc12 was read as D1 antagonist 3.8, D1 ag 7.5, DRD3 antagonist 38.5, D3 ag 11.1, BCR signal inh 10.3% and D1 potentiator 6.4.
Cc1ccc(NC(=O)c2c(C)nn(-c3ccccc3)c2-n2cccc2)c(Cl)c1 was read as D1 antagonist -32.9*, D1 ag 4.4, D3 ag -3.6 and D1 potentiator -2.9.
For N=C(N)c1ccc(OCCCOc2ccc(C(=N)N)cc2)cc1 the results were D3 ag 6.4.
O=C1NC[C@@H](CCCCN2C[C@H](Cc3ccc(O)cc3)N(CCC3CCCCC3)C(=O)C2=O)N(CCC2CCCCC2)C1=O was read as DRD3 antagonist -12.7 and D3 ag -10.6.
`O=C1CCc2cc(S(=O)(=O)N3CCC(C(=O)NC4CCCC4)CC3)ccc2N1` gave D1 antagonist -31.3*, D1 ag 0.0, DRD3 antagonist 0.0, D3 ag 1.2, BCR signal inh 15.3% and D1 potentiator -3.5.
For Cn1cc(CCNC(=O)C2CCC(=O)N(CCc3ccc(Cl)cc3)C2)cn1 (stereo not given) the results were D1 antagonist -51.9*, D1 ag 0.3, DRD3 antagonist 8.4, D3 ag 3.1, BCR signal inh 3.0% and D1 potentiator -18.2.
For CCCCC(=O)Nc1cccc(-c2csc(-c3ccccc3)n2)c1 the results were D1 antagonist -4.3, D1 ag 4.2, DRD3 antagonist 30.9, D3 ag 10.7, BCR signal inh 3.1% and D1 potentiator 2.4.
`Nc1ccc(C#Cc2ccc3sc4ccccc4c(=O)c3c2)cc1` gave DRD3 antagonist 50.9 and D3 ag 43.6*.
`Cc1nc(-c2ccc(S(=O)(=O)N3CCN(C4c5ccccc5-c5ccccc54)CC3)s2)cs1` gave D1 antagonist 5.8, D1 ag 1.1, DRD3 antagonist -6.1, D3 ag -10.2, BCR signal inh 14.4% and D1 potentiator -4.3.
For COc1ccc(-c2noc(CCCC(=O)NC3CCCCC3)n2)cc1 the results were D1 antagonist -37.3*, D1 ag 5.9, DRD3 antagonist 1.2, D3 ag 4.6, BCR signal inh 18.6% and D1 potentiator -14.1.
`CC(=O)c1c(C)[nH]c(C(=O)CN2CCN(S(=O)(=O)c3ccccc3[N+](=O)[O-])CC2)c1C` gave D1 antagonist -30.6*, D1 ag 7.0, DRD3 antagonist 6.5, D3 ag -3.8, BCR signal inh -15.2% and D1 potentiator -4.1.
O=c1c2ccccc2sc2ccc(C#CC3(O)CCCCC3)cc12 was read as DRD3 antagonist 30.4 and D3 ag 27.9.
`O=C(NCc1cccs1)C1CC(c2ccc(Cl)c(Cl)c2)=NO1` (stereo not given) gave D1 antagonist 27.0, D1 ag 3.2, DRD3 antagonist -9.9, D3 ag -4.9, BCR signal inh inconclusive and D1 potentiator 1.4.
`CCc1nnc(NC(=O)c2nc(S(=O)(=O)Cc3ccc(C)cc3)ncc2Cl)s1` gave D1 antagonist -7.1, D1 ag -0.7, DRD3 antagonist -50.4*, D3 ag -19.2, BCR signal inh inconclusive and D1 potentiator -1.1.

Compound activity: PubChem BioAssay, National Center for Advancing Translational Sciences (NCATS)
